Laboratory results from PubChem BioAssay (Tox21).
Results filed as inconclusive are left out. Activity calls are given as the source filed them. Unless noted, calls come from the whole dose curve; as a rule, active = well fitted curve in the direction sought with a large enough effect in the repeat runs; inconclusive = weak or mixed curves; inactive = no such curve, though single readings can be large; an effect the other way counts as inactive or inconclusive.

Key:
[1] = target: Luciferin 4-monooxygenase (Photinus pyralis) (UniProt P08659); experiment: qHTS assay to identify small molecule inhibitors of firefly luciferase (AID 1224835); note: nearly all actives have a fitted effect of over 25% in size; note: potency is the fitted concentration of half-maximal effect
Luciferin 4-monooxygenase (Photinus pyralis), sequence (P08659 whole entry, looked up): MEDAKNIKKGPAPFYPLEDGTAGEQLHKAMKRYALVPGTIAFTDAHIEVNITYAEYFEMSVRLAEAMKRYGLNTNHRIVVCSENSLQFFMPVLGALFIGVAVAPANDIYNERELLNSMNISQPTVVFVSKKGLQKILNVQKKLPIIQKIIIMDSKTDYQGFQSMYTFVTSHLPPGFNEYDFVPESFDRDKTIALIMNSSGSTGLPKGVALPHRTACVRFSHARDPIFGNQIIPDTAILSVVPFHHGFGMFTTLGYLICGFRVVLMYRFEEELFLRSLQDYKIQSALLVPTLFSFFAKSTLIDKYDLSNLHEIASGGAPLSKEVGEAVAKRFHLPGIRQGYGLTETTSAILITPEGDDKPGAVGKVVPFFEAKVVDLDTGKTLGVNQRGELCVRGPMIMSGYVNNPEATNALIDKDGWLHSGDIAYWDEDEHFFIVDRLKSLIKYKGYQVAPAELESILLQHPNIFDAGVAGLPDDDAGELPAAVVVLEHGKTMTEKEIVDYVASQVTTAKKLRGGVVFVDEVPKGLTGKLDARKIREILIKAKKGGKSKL
Method in brief: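 Inhibition of purified Photinus luciferase is measured by luminescence. Substrate levels (D-luciferin, ATP) sit at their KM values. Each compound is tested in a concentration series.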

[2] = qHTS assay to identify small molecule agonists of the constitutive androstane receptor (CAR) signaling pathway - cell viability counter screen (AID 1224836); note: nearly all actives have a fitted effect of over 45% in size
Method in brief: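 HepG2 cells stably carrying hCAR and a CYP2B6-2.2kb reporter were plated 4 h, then given compounds at 15 concentrations plus PK11195 (final 0.75 uM). After 23 h at 37 C, viability was read by CellTiter-Fluor fluorescence.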

[3] = qHTS assay to identify small molecule antagonists of the constitutive androstane receptor (CAR) signaling pathway - cell viability counter screen (AID 1224837); note: nearly all actives have a fitted effect of over 45% in size
Method in brief: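 In quantitative HTS format, compounds at 15 concentrations were applied to HepG2 cells double-transfected with hCAR and CYP2B6-2.2kb under 50 nM CITCO stimulation; live-cell protease activity was read after 23 hr via CellTiter-Fluor.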

[4] = target: Nuclear receptor subfamily 1 group I member 3 (Homo sapiens) (UniProt Q14994); experiment: qHTS assay to identify small molecule antagonists of the constitutive androstane receptor (CAR) signaling pathway (AID 1224838); note: nearly all actives have a fitted effect of over 40% in size
Nuclear receptor subfamily 1 group I member 3 (Homo sapiens), sequence (Q14994 whole entry, looked up): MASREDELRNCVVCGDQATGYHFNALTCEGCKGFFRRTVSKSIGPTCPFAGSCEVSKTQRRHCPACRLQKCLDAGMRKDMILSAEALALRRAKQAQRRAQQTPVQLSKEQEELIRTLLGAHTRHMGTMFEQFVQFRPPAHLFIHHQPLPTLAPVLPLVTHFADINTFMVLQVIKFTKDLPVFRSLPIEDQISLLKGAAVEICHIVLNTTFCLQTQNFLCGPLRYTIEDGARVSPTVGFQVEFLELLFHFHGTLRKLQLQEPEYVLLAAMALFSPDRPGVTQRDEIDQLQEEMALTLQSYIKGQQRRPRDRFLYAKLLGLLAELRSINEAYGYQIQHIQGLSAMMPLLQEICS
Method in brief: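 CITCO-stimulated (50 nM final) HepG2 cells stably transfected with hCAR and CYP2B6-2.2kb luciferase were exposed to compounds at 15 concentrations for 24 h at 37 C/5% CO2. A luciferase reagent was added and luminescence recorded after 30 min.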

[5] = target: Nuclear receptor subfamily 1 group I member 3 (Homo sapiens) (UniProt Q14994); experiment: qHTS assay to identify small molecule agonists of the constitutive androstane receptor (CAR) signaling pathway (AID 1224839);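 note: HepG2 cells stably carrying human CAR and a CYP2B6 luciferase reporter; nearly all actives have a fitted effect of over 15% in size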
Method in brief: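 HepG2 cells stably expressing hCAR and a CYP2B6-2.2kb luciferase reporter were treated with compounds at 15 concentrations plus 0.75 uM PK11195 (final) for 24 h at 37 C; luminescence was read after ONE-Glo addition.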

[6] = qHTS assay to identify small molecule antagonists of the estrogen related receptor signaling pathway with the pleiotropic PPARgamma coactivator (PGC) from Tox21 10K library - cell viability counter screen (AID 1224840; active = well fitted cell-killing curve with a large enough effect in the repeat runs, not every such curve was filed as active; note: nearly all actives have a fitted effect of over 40% in size)
Method in brief: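 Viability counter screen, PGC/ERR cells: 17.5 h compound exposure at 37 C, CellTiter-Fluor fluorescence endpoint.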

[7] = target: Thyrotropin receptor (Homo sapiens) (UniProt P16473); experiment: qHTS assay to identify small molecule agonists of the thyroid stimulating hormone receptor (TSHR) signaling pathway (AID 1224843; calls by dose curve; note: nearly all actives have a fitted effect of over 45% in size)
Thyrotropin receptor (Homo sapiens), sequence (P16473 whole entry, looked up): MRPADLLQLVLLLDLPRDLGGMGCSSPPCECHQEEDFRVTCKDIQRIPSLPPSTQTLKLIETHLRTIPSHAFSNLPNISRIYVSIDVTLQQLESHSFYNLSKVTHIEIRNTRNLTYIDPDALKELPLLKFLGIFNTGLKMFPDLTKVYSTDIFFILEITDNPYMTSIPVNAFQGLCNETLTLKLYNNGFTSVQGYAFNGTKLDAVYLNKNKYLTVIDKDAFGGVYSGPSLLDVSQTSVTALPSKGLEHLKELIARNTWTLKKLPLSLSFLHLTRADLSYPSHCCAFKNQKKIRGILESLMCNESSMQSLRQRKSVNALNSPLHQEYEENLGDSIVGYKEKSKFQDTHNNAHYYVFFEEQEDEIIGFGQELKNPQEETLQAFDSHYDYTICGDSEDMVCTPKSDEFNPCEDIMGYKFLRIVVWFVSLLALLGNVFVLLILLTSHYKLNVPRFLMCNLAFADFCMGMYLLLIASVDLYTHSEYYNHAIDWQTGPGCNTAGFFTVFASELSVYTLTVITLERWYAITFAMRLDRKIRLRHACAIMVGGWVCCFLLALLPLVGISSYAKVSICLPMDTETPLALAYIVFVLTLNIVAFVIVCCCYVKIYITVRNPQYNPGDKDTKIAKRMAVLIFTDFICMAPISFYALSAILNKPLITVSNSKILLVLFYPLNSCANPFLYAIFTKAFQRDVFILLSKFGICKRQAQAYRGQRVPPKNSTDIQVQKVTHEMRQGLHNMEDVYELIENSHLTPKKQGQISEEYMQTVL
Method in brief: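 Agonist activity read as cAMP rise via d2/cryptate HTRF competition, 1 h room-temperature detection, in HEK293 cells expressing TSHR. Fifteen-point titrations, each run in triplicate, with a 30 min room-temperature incubation beforehand.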

[8] = qHTS assay to identify small molecule agonists of the hypoxia (HIF-1) signaling pathway - cell viability counter screen (AID 1224844; calls by dose curve; note: nearly all actives have a fitted effect of over 50% in size)
Method in brief: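 Same wells as the HIF-1 reporter screen; ME-180 cells carrying HRE-bla, 17 hr treatment at 37C; CellTiter-Glo luminescence read after 30 min at room temperature.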

[9] = qHTS assay to identify small molecule agonists of H2AX (AID 1224845; active = well fitted activation curve with a large enough effect in the signal ratio in the repeat runs, not every such curve was filed as active; the % refers to the signal ratio)
Method in brief: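 Phospho-H2AX Ser139 measured by HTRF (ex 320 nm; em 665 and 620 nm) after 24 hr antibody incubation. Compounds, 15 concentrations, 0.76% DMSO, were applied to CHO-K1 cells for 3hr at 37C before lysis.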

[10] = qHTS assay to identify small molecule agonists of the hypoxia (HIF-1) signaling pathway (AID 1224846; active = well fitted activation curve with a large enough effect in the signal ratio in the repeat runs, not every such curve was filed as active; the % refers to the signal ratio)
Method in brief: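 In ME-180 cells bearing an HRE-bla construct, 17 h treatment with DMSO-dissolved compounds at 37C was followed by CCF4-AM loading to quantify reporter induction.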

[11] = qHTS assay to identify small molecule agonists of H2AX - cell viability counter screen (AID 1224847; calls by dose curve; note: top concentration of the series differs between compounds; nearly all actives have a fitted effect of over 30% in size)
Method in brief: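 Wild-type CHO-K1 cells (10% FBS medium) were plated overnight at 37C, exposed to compounds at 15 concentrations for 3 hr at 37C (0.76% DMSO final), and viability was read as CellTiter-Glo luminescence after 30 min at room temperature.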

[12] = qHTS RealTime-Glo MT Cell Viability Assay in HepG2 cells - 24 hour (AID 1224867); note: nearly all actives have a fitted effect of over 50% in size
Method in brief: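 HepG2 cells were seeded at 600 cells/well together with NanoLuc luciferase and a cell-permeant prosubstrate, preincubated 5 h at 37 C/5% CO2, then pin-dosed with compounds in DMSO. Nonlytic luminescence from viable cells was read at each time point.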

[13] = qHTS RealTime-Glo MT Cell Viability Assay in HEK293 cells - 32 hour (AID 1224868); note: top concentration of the series differs between compounds; nearly all actives have a fitted effect of over 50% in size
Method in brief: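 HEK293 cells were seeded at 600 cells/well together with NanoLuc luciferase and cell-permeant prosubstrate, preincubated 5 h at 37 C/5% CO2, then given compound in DMSO by pintool. Luminescence from viable-cell prosubstrate reduction was read repeatedly over 40 h.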

[14] = A CellTox Green Cytotoxicity Assay to monitor cytotoxicity in HEK293 cells - 0 hour (AID 1224869); note: nearly all actives have a fitted effect of over 50% in size
Method in brief: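 Homogeneous no-lysis format: HEK293 cell suspension mixed with CellTox Green reagent, seeded, incubated 5 h at 37 C/5% CO2, then dosed by pintool with compound in DMSO.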

[15] = qHTS assay to identify small molecule antagonists of the estrogen related receptor signaling pathway with the pleiotropic PPARgamma coactivator (PGC) from Tox21 10K library (AID 1224841; call rule not given here)
Method in brief: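 In the PGC/ERR line, DMSO solutions of test chemicals are pin-delivered to 2,000 cells/well six hours after dispensing. Following eighteen hours' incubation, One-Glo reagent is added and luminescence recorded.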

[16] = qHTS assay to identify small molecule agonists of the estrogen related receptor signaling pathway with the pleiotropic PPARgamma coactivator (PGC) from Tox21 10K library (AID 1224842); note: nearly all actives have a fitted effect of over 15% in size
Method in brief: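 Luminescence from One-Glo (30 min, room temperature) measured after PGC/ERR cells had 18 h at 37 C with pinned compound (23 nL in DMSO). Cells had been seeded at 2,000 per well and pre-incubated 6 h.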

[17] = qHTS assay to identify small molecule antagonists of the estrogen related receptor (ERR) signaling pathway from Tox21 library (AID 1224848); note: nearly all actives have a fitted effect of over 50% in size
Method in brief: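 Luciferase luminescence (ONE-Glo, 30 min room temperature) was the read-out. Cells of the NTP-supplied ERR line, 2,000 per well, were given 6 h at 37 C before compound addition in DMSO and 18 h exposure at 37 C.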

[18] = qHTS assay to identify small molecule agonists of the estrogen related receptor (ERR) signaling pathway from Tox21 library (AID 1224849; calls by dose curve; note: nearly all actives have a fitted effect of over 15% in size); conditions: ERR reporter cell line, ONE-Glo luciferase, 18 h; at 92.4 µM (top of the series) unless noted
Method in brief: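 Reporter cells (ERR, NTP source) treated with Tox21 10K compounds 18 h, 37 C. Readout: ONE-Glo luminescence, 30 min RT.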

[19] = qHTS assay to identify small molecule antagonists of the estrogen related receptor (ERR) signaling pathway from Tox21 library - cell viability counter screen (AID 1224834); note: nearly all actives have a fitted effect of over 30% in size
Method in brief: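 In this quantitative HTS format, ERR cells receive compounds in DMSO and are incubated for 17.5 h at 37 C. Live-cell protease activity is then detected with CellTiter-Fluor.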
% is set by controls: 0 for no effect and ±100 for the full control effect.

CCCOC(=O)C(C)O (stereo not drawn)
inactive: Potency [1] | Potency [2] | Potency [3] | outcome [4] | Potency [5] | outcome [6] | Potency [7] | outcome [8] | outcome [9] | outcome [10] | Potency [11] | outcome [12] | Potency [13] | outcome [14]

CC(=O)/C=C/C1C(C)=CCC(C)C1(C)C (stereo not drawn)
inactive: Potency [1] | Potency [2] | Potency [3] | outcome [4] | Potency [5] | outcome [6] | Potency [15] | outcome [16] | Potency [7] | outcome [8] | outcome [9] | outcome [10] | Potency [11] | Potency [17] | activity change, positive = activation [18] -6.15% | outcome [12] | Potency [13] | outcome [14]

C[Si](C)(C)C
inactive: Potency [1] | Potency [2] | Potency [3] | outcome [4] | Potency [5] | outcome [6] | Potency [15] | outcome [16] | Potency [7] | outcome [8] | outcome [9] | outcome [10] | Potency [11] | Potency [17] | activity change, positive = activation [18] -1.98% | outcome [12] | Potency [13] | outcome [14]

c1ccc2c(c1)ccc1c3ccccc3ccc21
inactive: Potency [19] | Potency [2] | Potency [3] | outcome [6] | Potency [7] | outcome [8] | outcome [10] | Potency [11] | outcome [12] | Potency [13] | outcome [14]

O=C1c2ccccc2C(=O)C1c1ccccc1
inactive: Potency [19] | Potency [2] | Potency [3] | Potency [5] | outcome [6] | Potency [7] | outcome [8] | outcome [9] | Potency [11] | outcome [12] | Potency [13] | outcome [14]

Nc1cccc(O)c1
inactive: Potency [1] | Potency [2] | Potency [3] | outcome [4] | Potency [5] | outcome [6] | Potency [7] | outcome [8] | outcome [9] | Potency [11] | outcome [12] | Potency [13] | outcome [14]

C#CC(C)N(C)C(=O)Nc1ccc(Cl)cc1 (stereo not drawn)
active: Potency [1] 63.2 µM
inactive: Potency [2] | Potency [3] | outcome [4] | outcome [6] | Potency [15] | outcome [16] | outcome [8] | outcome [9] | Potency [11] | Potency [17] | activity change, positive = activation [18] 5.26% | outcome [12] | outcome [14]

CC(C)=O
inactive: Potency [1] | Potency [2] | Potency [3] | Potency [5] | outcome [6] | Potency [7] | outcome [8] | outcome [9] | Potency [11] | outcome [12] | Potency [13] | outcome [14]

CC(S)C(=O)NCC(=O)O (stereo not drawn)
inactive: Potency [19] | Potency [2] | Potency [3] | Potency [5] | outcome [6] | Potency [7] | outcome [8] | outcome [9] | Potency [11] | outcome [12] | Potency [13]
